Measurements reported in the supplement of paper PMC10127200.
Where a name gives a salt, the structure may show the parent alone.

How the values were obtained:
Assay in all cases: Euclidean distance of Cell Painting phenotypic profile (signed KS, 77 features) to DMSO centroid (dimensionless distance); 5 or 10 uM (library dependent); higher = stronger phenotypic change vs DMSO (phenoactivity)
Conditions in all cases: 48 h
786-O = tested on: 786-O
Outline: (§1)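 Phenoactivity is computed as Euclidean distance to the median vehicle profile. The profiles, drawn from 77 Harmony features scored as signed Kolmogorov-Smirnov statistics versus same-plate vehicle wells, were corrected for plate position, correlation-weighted and replicate-averaged at the top dose. Stained cells were imaged confocally at 20X (9 fields/well) after 48 h with library compounds at 10 or 5 uM, 0.1% DMSO final, in five cancer lines and a healthy fibroblast line.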

A549 = tested on: A549
Outline: as §1

DU145 = tested on: DU145
Outline: as §1

FB = tested on: FB
Outline: as §1

HEPG2 = tested on: HEPG2
Outline: as §1

OVCAR4 = tested on: OVCAR4
Outline: as §1

`NCCCC[C@@H]1NC(=O)[C@@H](Cc2ccccc2)NC(=O)[C@H](CC(=O)O)NC(=O)CNC(=O)[C@H](CCCN=C(N)N)NC1=O` [Cyclo (-RGDfK)] was tested, and the Euclidean distance (786-O) was 2.63, the Euclidean distance (A549) was 1 and the Euclidean distance (DU145) was 2.08. For the same compound, the Euclidean distance (FB) was 0.709, the Euclidean distance (HEPG2) was 3.57 and the Euclidean distance (OVCAR4) was 2.1.
With `COc1cc2ncnc(Sc3nnc(C)s3)c2cc1OC` the Euclidean distance (786-O) was 1.26, the Euclidean distance (A549) was 1.44 and the Euclidean distance (DU145) was 0.977. The Euclidean distance (FB) was 1.09, the Euclidean distance (HEPG2) was 2.45 and the Euclidean distance (OVCAR4) was 1.9.
In the case of `CCn1cc(C(=O)O)c(=O)c2cc(F)c(N3CCN(C)CC3)cc21` [Pefloxacin Mesylate], the Euclidean distance (786-O) is reported as 1.56, the Euclidean distance (A549) is reported as 0.826 and the Euclidean distance (DU145) is reported as 0.983. The Euclidean distance (FB) was 1.04, the Euclidean distance (HEPG2) was 1.02 and the Euclidean distance (OVCAR4) was 1.3.
Compound `Nc1ncnc2c1ncn2[C@@H]1O[C@H](CO)[C@@H](O)[C@@H]1O` [Vidarabine monohydrate] has an Euclidean distance (786-O) of 0.895, an Euclidean distance (A549) of 1.22 and an Euclidean distance (DU145) of 0.966. For the same compound, the Euclidean distance (FB) was 0.665, the Euclidean distance (HEPG2) was 1.66 and the Euclidean distance (OVCAR4) was 1.18.
`NC(=O)c1ccc(N(C(N)=O)c2c(F)cccc2F)nc1-c1ccc(F)cc1F` showed an Euclidean distance (786-O) of 1.24, an Euclidean distance (A549) of 1.16 and an Euclidean distance (DU145) of 1.41. The Euclidean distance (FB) was 1.37, the Euclidean distance (HEPG2) was 0.723 and the Euclidean distance (OVCAR4) was 1.18.
For `COc1cc2ncnc(Nc3cccc(Cl)c3F)c2cc1OC(=O)N1CCN(C)C[C@H]1C`, the Euclidean distance (786-O) was 1.15, the Euclidean distance (A549) was 2.05 and the Euclidean distance (DU145) was 1.72. The Euclidean distance (FB) was 1.4, the Euclidean distance (HEPG2) was 0.691 and the Euclidean distance (OVCAR4) was 1.33.
`O=C(O[C@@H]1Cc2c(O)cc(O)cc2O[C@@H]1c1cc(O)c(O)c(O)c1)c1cc(O)c(O)c(O)c1` [(-)-Epigallocatechin Gallate] showed an Euclidean distance (786-O) of 0.998, an Euclidean distance (A549) of 0.875 and an Euclidean distance (DU145) of 1.33. The Euclidean distance (FB) was 1.39, the Euclidean distance (HEPG2) was 1.17 and the Euclidean distance (OVCAR4) was 0.757.
In the case of `Cc1nc2n(c(=O)c1CCN1CCC(c3noc4cc(F)ccc34)CC1)CCCC2O` (centres undefined) [Paliperidone], the Euclidean distance (786-O) is reported as 0.901, the Euclidean distance (A549) is reported as 0.427 and the Euclidean distance (DU145) is reported as 0.828. For the same compound, the Euclidean distance (FB) was 0.783, the Euclidean distance (HEPG2) was 0.494 and the Euclidean distance (OVCAR4) was 0.895.
For `CC(C)OC(=O)C1=CN(C(=O)c2ccc(F)c(F)c2)CC(C)(C)c2c1[nH]c1ccccc21`, the Euclidean distance (786-O) was 0.816, the Euclidean distance (A549) was 0.896 and the Euclidean distance (DU145) was 0.818. It also gave an Euclidean distance (FB) of 0.982, an Euclidean distance (HEPG2) of 1.22 and an Euclidean distance (OVCAR4) of 1.07.
Work on `CN(C)[C@@H](CCOc1cccc2ccccc12)c1ccccc1` [Dapoxetine HCl] yielded an Euclidean distance (786-O) of 1.49, an Euclidean distance (A549) of 0.787 and an Euclidean distance (DU145) of 2.96. The Euclidean distance (FB) was 1.26, the Euclidean distance (HEPG2) was 1.1 and the Euclidean distance (OVCAR4) was 1.26.
`CCCC(=O)O[C@]1(C(=O)CCl)[C@H](C)C[C@@H]2[C@@H]3CCC4=CC(=O)C=C[C@]4(C)[C@]3(F)C(=O)C[C@@]21C` [clobetasone butyrate] showed an Euclidean distance (786-O) of 1.53, an Euclidean distance (A549) of 2.42 and an Euclidean distance (DU145) of 3.28. The Euclidean distance (FB) was 1.92, the Euclidean distance (HEPG2) was 1.73 and the Euclidean distance (OVCAR4) was 2.23.
With `Cn1cc(C2=C(c3ccc(Cl)cc3Cl)C(=O)NC2=O)c2ccccc21` the Euclidean distance (786-O) was 1.92, the Euclidean distance (A549) was 0.949 and the Euclidean distance (DU145) was 1.79. For the same compound, the Euclidean distance (FB) was 1.57, the Euclidean distance (HEPG2) was 1.08 and the Euclidean distance (OVCAR4) was 1.01.
Compound `Cc1nnc(SCC2=C(C(=O)O)N3C(=O)[C@@H](NC(=O)Cn4cc(Cl)c(=O)c(Cl)c4)[C@H]3SC2)s1` [Cefazedone] has an Euclidean distance (786-O) of 1.36, an Euclidean distance (A549) of 0.841 and an Euclidean distance (DU145) of 0.667. The Euclidean distance (FB) was 1.16, the Euclidean distance (HEPG2) was 0.733 and the Euclidean distance (OVCAR4) was 0.862.
Work on `Cc1onc(-c2ccccc2)c1-c1ccc(S(N)(=O)=O)cc1` [Valdecoxib] yielded an Euclidean distance (786-O) of 1.12, an Euclidean distance (A549) of 1.19 and an Euclidean distance (DU145) of 0.983. For the same compound, the Euclidean distance (FB) was 1.21, the Euclidean distance (HEPG2) was 0.509 and the Euclidean distance (OVCAR4) was 1.58.
In the case of `NC(=O)NC1NC(=O)NC1=O` (centres undefined) [Allantoin], the Euclidean distance (786-O) is reported as 0.856, the Euclidean distance (A549) is reported as 0.693 and the Euclidean distance (DU145) is reported as 1.19. The Euclidean distance (FB) was 0.801, the Euclidean distance (HEPG2) was 3.52 and the Euclidean distance (OVCAR4) was 1.68.
`CN/C(=N\CCSCc1nc[nH]c1C)NC#N` [Cimetidine] was tested, and the Euclidean distance (786-O) was 0.94, the Euclidean distance (A549) was 0.861 and the Euclidean distance (DU145) was 0.762. For the same compound, the Euclidean distance (FB) was 0.864, the Euclidean distance (HEPG2) was 0.95 and the Euclidean distance (OVCAR4) was 1.25.
`CCC(=O)Oc1ccc2c(c1)CCC1C2CCC2(C)C(OC(=O)CC)CCC12` (stereo not drawn) [17-Beta-Estradiol-3.17-Dipropionate] was tested, and the Euclidean distance (786-O) was 1.55, the Euclidean distance (A549) was 0.8 and the Euclidean distance (DU145) was 1.46. For the same compound, the Euclidean distance (FB) was 1.21, the Euclidean distance (HEPG2) was 0.326 and the Euclidean distance (OVCAR4) was 0.98.
Compound `OC[C@H]1O[C@@H](O[C@@H]2[C@@H](CO)OC(O)(CO)[C@H]2O)[C@H](O)[C@@H](O)[C@H]1O` (mixture of isomers) [Lactulose] has an Euclidean distance (786-O) of 1.29, an Euclidean distance (A549) of 0.822 and an Euclidean distance (DU145) of 0.75. It also gave an Euclidean distance (FB) of 0.999, an Euclidean distance (HEPG2) of 1.43 and an Euclidean distance (OVCAR4) of 1.7.
In the case of `C=C1[C@H](CO)[C@@H](O)C[C@@H]1n1cnc2c(=O)[nH]c(N)nc21` [Entecavir], the Euclidean distance (786-O) is reported as 1.46, the Euclidean distance (A549) is reported as 1.16 and the Euclidean distance (DU145) is reported as 1.05. For the same compound, the Euclidean distance (FB) was 1.14, the Euclidean distance (HEPG2) was 1.35 and the Euclidean distance (OVCAR4) was 1.15.
